Among the data in PubChem BioAssay (NCATS) are Potency and outcome values, retold here.

Several values for one entry are separate records, joined by “and”; a condition that tells them apart may be missing. Equal values may be shown once. Results filed as inconclusive are left out. Some structures have more than one record in an assay (separate samples or runs), and their calls can disagree. Activity calls are given as the source filed them. Unless noted, calls follow the shape of the dose curve; as a rule, active = well fitted curve in the direction sought with a large enough effect; inconclusive = small, poorly fitted or top-dose-only effect, or another doubt; inactive = no such curve, though single readings can be large; an effect the other way counts as inactive or inconclusive.

Assay [1] can be described thus: Primary qHTS for small molecule stabilizers of the endoplasmic reticulum resident proteome: Secreted ER Calcium Modulated Protein (SERCaMP) assay (AID 1508630). Also: potency is read from the fitted curve at half-maximal effect. Put shortly: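 GLuc-SERCaMP-expressing SH-SY5Y cells, pretreated 16 h with compound, are challenged with thapsigargin to empty ER calcium stores; after 4 h, coelenterazine is added directly to the medium and luminescence is imaged.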
A general note: Quantitative high-throughput screening tests each substance at several concentrations.

Assay [2] is described as follows: A High-Content qHTS Against Drug Library for the Identification of Small Molecules that Inhibit DYT1 Early Onset Primary Dystonia-Associated Cell Pathology (AID 1645839; calls by dose curve; also: series mostly up to about 46 µM). Put shortly:
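Readout: %pathology, the punctate EGFP-TorsinA distribution from imaging, as the primary channel and cell count as the toxicity counterscreen. HEK293 Flp-In cells expressing delE TorsinA were induced with tetracycline and treated with compound for 48 h.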

Assay [3] concerns the target Cytochrome P450 2D6 (Homo sapiens) (UniProt P10635). As to the kind of experiment: Cytochrome P450 family 2 subfamily D member 6 (CYP2D6) small molecule antagonists: luciferase biochemical (cell-free) qHTS assay (AID 1645840; active = well fitted curve in the direction sought with a large enough effect in the repeat runs; an effect the other way counts as inactive or inconclusive; also: nearly all actives have a fitted effect of over 55% in size; also: potency is read from the fitted curve at half-maximal effect). A digest of the protocol:
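P450-Glo luminescent screen: recombinant CYP2D6 enzyme–proluciferin substrate mix preincubated with compound 10 min at room temperature, then NADPH regeneration added for 1 h at room temperature. Detection reagent added for 20 min; luciferin light read as relative luminescence units.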

Assay [4] deals with Cytochrome P450 2C9 (Homo sapiens) (UniProt P11712). As to the kind of experiment: Cytochrome P450 family 2 subfamily C member 9 (CYP2C9) small molecule antagonists: luciferase biochemical (cell-free) qHTS assay (AID 1645842; active = well fitted curve in the direction sought with a large enough effect in the repeat runs; an effect the other way counts as inactive or inconclusive; also: nearly all actives have a fitted effect of over 55% in size; also: potency is read from the fitted curve at half-maximal effect). Put shortly:
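Luminescence, after 20 min with luciferin detection reagent, reflected CYP2C9 turnover during a 1 h NADPH-driven reaction at 37C. Enzyme-substrate mix contained 0.4% bovine serum albumin and was preincubated with compound 10 min at room temperature.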

For a further assay, the target named is Papain (Carica papaya) (UniProt P00784). Briefly: Primary qHTS assay for inhibitors of the protease papain (AID 1645873).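 Also: papain turnover of Z-FR-AMC read as the AMC fluorescence gain over 10 min.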 Also: potency is read from the fitted curve at half-maximal effect.
Sequence of Papain (Carica papaya) (P00784 whole entry, looked up, the tested form may be a part): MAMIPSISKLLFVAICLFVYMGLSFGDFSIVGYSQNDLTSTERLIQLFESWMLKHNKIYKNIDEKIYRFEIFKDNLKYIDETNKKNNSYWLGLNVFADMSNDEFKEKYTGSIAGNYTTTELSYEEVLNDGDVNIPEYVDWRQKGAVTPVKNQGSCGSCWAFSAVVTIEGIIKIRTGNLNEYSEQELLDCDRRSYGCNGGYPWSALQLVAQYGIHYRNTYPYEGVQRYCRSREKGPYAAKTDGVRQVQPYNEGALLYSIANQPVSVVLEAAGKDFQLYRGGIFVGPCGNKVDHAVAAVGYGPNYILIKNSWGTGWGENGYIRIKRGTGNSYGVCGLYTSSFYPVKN
Assay [5] can be described thus: Primary qHTS for inhibitors of nuclear receptor binding SET domain protein 2 (NSD2) in an isogenic RCH-ACV NSD2 p.E1099K mutant (9B) (AID 1645876). Also: nearly all actives have a fitted effect of over 70% in size. Also: potency is read from the fitted curve at half-maximal effect.
Assay [6] in a line: Primary qHTS for inhibitors of nuclear receptor binding SET domain protein 2 (NSD2) in an RCH-ACV wild type WT cells (2C) (AID 1645877). Also: nearly all actives have a fitted effect of over 70% in size. Also: potency is read from the fitted curve at half-maximal effect.
Assay [7] concerns the target Cytochrome P450 3A4 (Homo sapiens) (UniProt P08684). Briefly: Cytochrome P450 family 3 subfamily A member 4 (CYP3A4) small molecule antagonists: luciferase qHTS assay (AID 1645841; active = well fitted curve in the direction sought with a large enough effect in the repeat runs; an effect the other way counts as inactive or inconclusive; also: nearly all actives have a fitted effect of over 45% in size). A digest of the protocol:
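P450-Glo CYP3A4 enzyme with proluciferin substrate was preincubated with DMSO-dissolved compounds for 10 min at room temperature. NADPH regeneration solution started a 1 h reaction. Detection reagent stopped it, and luminescence was read after 20 min.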

Assay [8] has as its target Rap guanine nucleotide exchange factor 3 (Homo sapiens) (UniProt O95398). As to the kind of experiment: Confirmatory qHTS for antagonist of cAMP-regulated guanine nucleotide exchange factor 3 (EPAC1) (AID 1645880). Also: nearly all actives have a fitted effect of over 55% in size. A digest of the protocol:
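Nucleotide exchange uses 100 nM EPAC1, 250 nM RAP1B-BODIPY-GDP and 50 uM GDP, with compounds in a concentration-titration series. After 5 min at room temperature, fluorescence (480 nm ex/540 nm em) is read every 5 min for 30 min. Data are normalized to control ATA and DMSO.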

Assay [9] shares this target. As to the kind of experiment: Confirmatory qHTS for agonist of cAMP-regulated guanine nucleotide exchange factor 3 (EPAC1) (AID 1645881).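 Also: EPAC1 catalysed release of BODIPY-GDP from Rap1B seen as fluorescence loss; nearly all actives have a fitted effect of over 75% in size.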
Assay [10] concerns the target Rap guanine nucleotide exchange factor 4 (Homo sapiens) (UniProt Q8WZA2). Briefly: Confirmatory qHTS for agonist of cAMP-regulated guanine nucleotide exchange factor 4 (EPAC2) (AID 1645884).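 Also: nucleotide exchange releases bodipy-GDP from Rap1 and this lowers its fluorescence; nearly all actives have a fitted effect of over 65% in size.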
For assay [11] the target is unchanged. As to the kind of experiment: Confirmatory qHTS for antagonist of cAMP-regulated guanine nucleotide exchange factor 4 (EPAC2) (AID 1645885). Also: nearly all actives have a fitted effect of over 25% in size.
In assay [12] the target is Rap guanine nucleotide exchange factor 3 (Homo sapiens) (UniProt O95398). As to the kind of experiment: Counterscreen qHTS for antagonist of cAMP-regulated guanine nucleotide exchange factor 3 (EPAC1) (AID 1645888).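 Also: fluorescence loss as bound BODIPY-GDP is released from Rap1B.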 A digest of the protocol:
(§1)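 Measured: fluorescence of BODIPY-GDP bound to Rap1B, which falls as exchange proceeds. Conditions include 50 uM competing GDP, 5 and 30 min reads, and a later cAMP challenge for antagonist detection.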
On the technique in general: Counterscreens check selectivity or assay interference.

For assay [13] the target is unchanged. Briefly: Counterscreen qHTS for agonist of cAMP-regulated guanine nucleotide exchange factor 3 (EPAC1) (AID 1645889). Also: potency is read from the fitted curve at half-maximal effect; nearly all actives have a fitted effect of over 40% in size. Put shortly:
as §1

Sequence of Cytochrome P450 2C9 (Homo sapiens) (P11712 whole entry, looked up): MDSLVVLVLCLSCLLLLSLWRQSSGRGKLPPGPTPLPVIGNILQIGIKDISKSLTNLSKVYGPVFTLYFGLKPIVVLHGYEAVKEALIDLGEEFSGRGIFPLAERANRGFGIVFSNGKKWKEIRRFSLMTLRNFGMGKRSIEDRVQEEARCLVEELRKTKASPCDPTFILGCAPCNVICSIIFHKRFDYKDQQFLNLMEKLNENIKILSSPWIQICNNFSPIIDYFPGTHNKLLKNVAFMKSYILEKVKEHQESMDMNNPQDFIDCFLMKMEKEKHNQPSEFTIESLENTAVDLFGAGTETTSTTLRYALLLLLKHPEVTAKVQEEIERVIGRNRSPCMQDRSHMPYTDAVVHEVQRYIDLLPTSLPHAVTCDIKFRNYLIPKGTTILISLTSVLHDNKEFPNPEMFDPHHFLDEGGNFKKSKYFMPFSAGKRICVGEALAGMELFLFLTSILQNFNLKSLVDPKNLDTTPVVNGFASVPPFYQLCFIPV
Sequence of Rap guanine nucleotide exchange factor 4 (Homo sapiens) (Q8WZA2 whole entry, looked up): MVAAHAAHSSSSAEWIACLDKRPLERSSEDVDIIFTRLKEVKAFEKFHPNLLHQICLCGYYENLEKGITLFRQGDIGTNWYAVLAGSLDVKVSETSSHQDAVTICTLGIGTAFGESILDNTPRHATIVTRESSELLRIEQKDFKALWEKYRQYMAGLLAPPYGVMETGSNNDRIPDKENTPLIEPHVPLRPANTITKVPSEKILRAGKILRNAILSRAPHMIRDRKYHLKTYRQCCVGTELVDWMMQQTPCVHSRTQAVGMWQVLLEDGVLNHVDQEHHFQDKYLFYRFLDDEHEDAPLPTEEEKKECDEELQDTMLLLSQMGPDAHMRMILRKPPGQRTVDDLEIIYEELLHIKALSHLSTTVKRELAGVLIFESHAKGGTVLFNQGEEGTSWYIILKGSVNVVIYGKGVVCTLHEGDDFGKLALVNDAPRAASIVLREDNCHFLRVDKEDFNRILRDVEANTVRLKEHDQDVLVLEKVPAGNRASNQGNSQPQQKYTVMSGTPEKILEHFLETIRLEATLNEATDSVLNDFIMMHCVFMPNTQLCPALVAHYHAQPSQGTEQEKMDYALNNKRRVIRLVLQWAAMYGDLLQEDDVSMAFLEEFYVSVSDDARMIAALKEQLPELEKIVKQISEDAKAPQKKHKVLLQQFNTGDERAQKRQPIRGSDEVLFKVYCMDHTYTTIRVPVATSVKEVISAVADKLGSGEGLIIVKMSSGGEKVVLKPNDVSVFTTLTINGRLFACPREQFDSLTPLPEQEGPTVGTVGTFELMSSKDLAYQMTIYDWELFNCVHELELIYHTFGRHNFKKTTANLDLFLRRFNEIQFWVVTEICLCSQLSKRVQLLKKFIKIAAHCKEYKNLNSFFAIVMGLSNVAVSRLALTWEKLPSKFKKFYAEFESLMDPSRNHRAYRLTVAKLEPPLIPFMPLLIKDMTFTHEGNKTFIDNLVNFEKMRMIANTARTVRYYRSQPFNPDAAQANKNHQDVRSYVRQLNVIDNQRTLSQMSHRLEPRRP
Sequence of Cytochrome P450 2D6 (Homo sapiens) (P10635 whole entry, looked up): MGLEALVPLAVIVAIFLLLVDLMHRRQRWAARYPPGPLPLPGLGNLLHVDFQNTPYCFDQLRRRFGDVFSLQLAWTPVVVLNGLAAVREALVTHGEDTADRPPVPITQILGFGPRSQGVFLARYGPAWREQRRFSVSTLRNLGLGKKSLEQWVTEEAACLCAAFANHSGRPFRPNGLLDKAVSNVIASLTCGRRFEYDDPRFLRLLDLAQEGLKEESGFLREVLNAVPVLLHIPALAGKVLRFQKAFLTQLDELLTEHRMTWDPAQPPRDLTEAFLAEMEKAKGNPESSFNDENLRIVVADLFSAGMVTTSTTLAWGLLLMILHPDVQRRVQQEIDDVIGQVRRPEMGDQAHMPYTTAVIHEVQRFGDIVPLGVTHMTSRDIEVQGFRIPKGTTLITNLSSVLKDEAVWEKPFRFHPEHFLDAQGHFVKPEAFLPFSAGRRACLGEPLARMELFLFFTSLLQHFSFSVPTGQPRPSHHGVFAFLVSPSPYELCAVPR
Sequence of Rap guanine nucleotide exchange factor 3 (Homo sapiens) (O95398 whole entry, looked up): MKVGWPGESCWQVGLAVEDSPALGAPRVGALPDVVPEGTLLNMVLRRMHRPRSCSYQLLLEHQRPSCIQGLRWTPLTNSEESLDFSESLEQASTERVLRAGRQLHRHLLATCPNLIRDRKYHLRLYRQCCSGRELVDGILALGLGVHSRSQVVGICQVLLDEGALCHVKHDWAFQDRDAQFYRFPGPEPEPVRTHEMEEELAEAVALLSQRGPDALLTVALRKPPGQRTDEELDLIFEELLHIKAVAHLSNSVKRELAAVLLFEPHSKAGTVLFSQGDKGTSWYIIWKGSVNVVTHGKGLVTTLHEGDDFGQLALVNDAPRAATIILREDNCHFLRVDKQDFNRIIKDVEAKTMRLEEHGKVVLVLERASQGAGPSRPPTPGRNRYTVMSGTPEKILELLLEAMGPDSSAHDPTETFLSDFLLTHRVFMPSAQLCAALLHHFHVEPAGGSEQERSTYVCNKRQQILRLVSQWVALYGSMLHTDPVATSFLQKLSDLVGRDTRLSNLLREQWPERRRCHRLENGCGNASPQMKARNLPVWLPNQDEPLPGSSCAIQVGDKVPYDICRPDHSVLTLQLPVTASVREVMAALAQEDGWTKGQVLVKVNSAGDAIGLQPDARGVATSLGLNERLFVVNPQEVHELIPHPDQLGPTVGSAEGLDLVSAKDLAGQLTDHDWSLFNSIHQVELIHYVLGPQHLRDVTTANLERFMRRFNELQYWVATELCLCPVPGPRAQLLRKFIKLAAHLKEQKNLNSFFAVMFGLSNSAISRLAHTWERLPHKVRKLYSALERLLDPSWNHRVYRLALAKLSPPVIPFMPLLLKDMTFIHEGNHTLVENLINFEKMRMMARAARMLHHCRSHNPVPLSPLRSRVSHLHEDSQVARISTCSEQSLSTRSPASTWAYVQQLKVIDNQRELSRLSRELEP
Sequence of Cytochrome P450 3A4 (Homo sapiens) (P08684 whole entry, looked up): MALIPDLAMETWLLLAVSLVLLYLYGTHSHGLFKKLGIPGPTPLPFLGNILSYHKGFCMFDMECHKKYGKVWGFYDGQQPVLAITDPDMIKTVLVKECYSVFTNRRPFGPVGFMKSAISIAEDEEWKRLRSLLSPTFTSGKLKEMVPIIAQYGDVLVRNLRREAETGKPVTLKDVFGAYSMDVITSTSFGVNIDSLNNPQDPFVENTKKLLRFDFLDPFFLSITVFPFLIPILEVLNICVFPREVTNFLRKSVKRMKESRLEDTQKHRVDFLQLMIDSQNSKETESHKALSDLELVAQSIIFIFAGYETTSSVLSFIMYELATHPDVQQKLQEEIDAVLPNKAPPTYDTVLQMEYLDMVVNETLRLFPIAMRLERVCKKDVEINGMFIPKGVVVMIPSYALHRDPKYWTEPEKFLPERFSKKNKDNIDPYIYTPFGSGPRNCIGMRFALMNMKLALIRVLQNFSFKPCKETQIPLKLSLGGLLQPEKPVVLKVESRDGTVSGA

As to `CN1C(C(=O)Nc2ccccn2)=C(O)c2ccccc2S1(=O)=O`, the Potency result (in assay [1]; in assay [2]; in [3]; in the assay with Papain (Carica papaya); in assay [5]; in assay [6]) was “inactive” in each case. For the same compound, the Potency in [4] was 15.5 µM (active) and 10.7 µM (active).
`Cc1ccccc1N1C(=O)c2cc(S(N)(=O)=O)c(Cl)cc2NC1C` (stereo not given): the Potency result in assay [1], in assay [2], in assay [3], in assay [4], in assay [5] and in [6] was “inactive” throughout.
As to `O=C(C1CCCCC1)N1CC(=O)N2CCc3ccccc3C2C1` (stereo not given), the Potency result (in [1]; in [2]; in assay [4]; with Papain (Carica papaya); in assay [5]; in assay [6]) was “inactive” in each case.
Consider `Cc1cn([C@H]2C=C[C@@H](CO)O2)c(=O)[nH]c1=O`, for which the Potency result (in assay [1]; in [2]; in assay [3]; in assay [4]; with Papain (Carica papaya); in assay [5]) was “inactive” throughout. In assay [6], the Potency result was “inactive”.
Turning to `COc1ccc(C2CNC(=O)C2)cc1OC1CCCC1` (stereo not given), the Potency result (in assay [1]; in assay [2]; in assay [3]; in assay [4]; with Papain (Carica papaya); in [5]) was “inactive” in each case. In [6], the Potency entry was “inactive”.
`CCN1CCCC1CNC(=O)c1cc(S(=O)(=O)CC)c(N)cc1OC` (stereo not given): the Potency entry (in [1]; in [2]; in assay [4]; in the assay with Papain (Carica papaya); in [5]; in assay [6]) was “inactive” throughout. The compound was called inactive in [7].
For the compound `CC(C)(Oc1ccc(C2CC2(Cl)Cl)cc1)C(=O)O` (stereo not given), the Potency result (in assay [1]; in [2]; in assay [3]; with Papain (Carica papaya); in [5]; in assay [6]) was “inactive” each time.
As to `CN(Cc1cnc2nc(N)nc(N)c2n1)c1ccc(C(=O)N[C@@H](CCC(=O)O)C(=O)O)cc1`, the Potency result in assay [1], in assay [2] and in assay [3] was “inactive” each time. For the same compound, the Potency is 9.4 nM (active) and 148 nM (active) in [5]; 9.4 nM (active) and 148 nM (active) in [6].
As for `Cc1cn([C@H]2C[C@H](N=[N+]=[N-])[C@@H](CO)O2)c(=O)[nH]c1=O`, the Potency result in [1], in assay [2], in assay [3], in assay [4] and in [5] was “inactive” in each case.
On to `Cc1cc(C(C)(C)C)c(O)c(C)c1CC1=NCCN1`, for which the Potency entry (in assay [1]; in assay [2]; in [4]; with Papain (Carica papaya); in [5]; in [6]) was “inactive” throughout. Further, in assay [3], the Potency was 1.95 µM (active).
On to `CC1COc2c(N3CCN(C)CC3)c(F)cc3c(=O)c(C(=O)O)cn1c23` (stereo not given), for which the Potency entry in assay [1], in assay [2], in assay [3], in assay [4], in [5] and in [6] was “inactive” in each case.
As to `N[C@@H](Cc1c[nH]c2ccc(O)cc12)C(=O)O`, the Potency entry (in assay [1]; in [2]; with Papain (Carica papaya); in [5]; in [6]) was “inactive” in each case. Moreover, the Potency in assay [3] was 19.5 µM (active); in assay [4], 15.5 µM (active).
For `C[C@H]1c2cccc(O)c2C(O)=C2C(=O)[C@]3(O)C(O)=C(C(N)=O)C(=O)[C@@H](N(C)C)[C@@H]3[C@@H](O)[C@@H]21`, the Potency result in [1], in [2], in assay [3] and in assay [4] was “inactive” in each case. In addition, the Potency was 22.4 µM (active) with Papain (Carica papaya), 23.5 µM (active) in assay [5] and 9.34 µM (active) in assay [6].
With `Cn1c(=O)c2[nH]cnc2n(C)c1=O`, the Potency result (in assay [1]; in assay [2]; in assay [3]; with Papain (Carica papaya); in assay [5]; in assay [6]) was “inactive” throughout.
`CC(COc1ccccc1)N(CCCl)Cc1ccccc1` (stereo not given): the Potency entry in [1], in assay [2], in assay [5] and in [6] was “inactive” each time. Besides, the Potency is 0.723 µM (active) in [3] and 12.1 µM (active) in [4].
In the case of `COc1ccc2[nH]cc(CCNC(C)=O)c2c1`, the Potency entry (in [1]; in assay [2]; in [3]; in [4]; in the assay with Papain (Carica papaya); in [5]) was “inactive” in each case. For the same compound, the Potency result in [6] was “inactive”.
Take `CS(=O)(=O)Nc1ccc([N+](=O)[O-])cc1Oc1ccccc1`: the Potency result (in assay [1]; in [2]; in assay [3]; with Papain (Carica papaya); in [5]; in assay [6]) was “inactive” throughout. In addition, the Potency in assay [4] was 13.8 µM (active).
In the case of `CCOC(=O)Nc1ccc(NCc2ccc(F)cc2)nc1N`, the Potency result in [1], in assay [2], in assay [5], in [6], in assay [9] and in assay [10] was “inactive” throughout. For the same compound, the Potency entry in [11] is “inactive”. Besides, the Potency in [3] is 3.09 µM (active); in assay [13], 4.47 µM (active). The compound was called inactive in assay [8] and in assay [12].
On to `CC[C@@]1(O)C(=O)OCc2c1cc1n(c2=O)Cc2cc3c(CN(C)C)c(O)ccc3nc2-1`, for which the Potency result in [1], in assay [2], in [3], in assay [4], in assay [10] and in [11] was “inactive” each time. The Potency in the assay with Papain (Carica papaya) is 28.2 µM (active); in [5], 16.8 nM (active) and 57.8 nM (active); in [6], 10.6 nM (active) and 23 nM (active). Also, in assay [8], the compound was classed as inactive.
`COC(=O)Nc1nc2ccc(C(=O)c3cccs3)cc2[nH]1`: the Potency result (in assay [1]; in assay [2]; in assay [3]; in assay [4]; in the assay with Papain (Carica papaya); in [9]) was “inactive” in each case. Besides, the Potency entry in [10] and in assay [11] was “inactive” throughout. Further, the Potency in assay [5] is 13.3 nM (active) and 93.4 nM (active); in assay [6], 9.4 nM (active) and 66.1 nM (active). In addition, the outcome in assay [8] was inactive.
For the compound `CN(CCOc1ccc(NS(C)(=O)=O)cc1)CCc1ccc(NS(C)(=O)=O)cc1`, the Potency entry (in assay [1]; in [2]; in assay [4]; with Papain (Carica papaya); in [5]; in assay [6]) was “inactive” in each case.
On to `O=c1c(-c2ccc(O)cc2)coc2cc(O)cc(O)c12`, for which the Potency result (in assay [1]; in assay [2]; in assay [4]; with Papain (Carica papaya)) was “inactive” throughout. For the same compound, the Potency is 11.9 µM (active) and 13.5 µM (active) in [5]; 11.9 µM (active) and 10.8 µM (active) in assay [6].
Regarding `CC(C)Cc1ccc(C(C)C(=O)O)cc1` (stereo not given), the Potency result (in assay [1]; in assay [2]; in assay [3]; in [4]; with Papain (Carica papaya); in [5]) was “inactive” in each case. Further, in [6], the Potency result was “inactive”.
For the compound `NCCCCCC(=O)O`, the Potency result in assay [1] is “inactive and 33.5 µM (active)”. For the same compound, the Potency result (in [2]; in assay [3]; in [4]; with Papain (Carica papaya); in assay [5]; in assay [6]) was “inactive” each time.
`CC[N+](CC)(CC)CCOc1cccc(OCC[N+](CC)(CC)CC)c1OCC[N+](CC)(CC)CC`: the Potency result (in [1]; in [2]; in assay [3]; in assay [4]; with Papain (Carica papaya); in [5]) was “inactive” each time. The Potency entry in [6] was “inactive”.
As to `CC1(C)O[C@H]2CC(=O)OC[C@]23[C@H]2CC[C@@]4(C)[C@H](c5ccoc5)OC(=O)[C@H]5O[C@]54[C@]2(C)C(=O)C[C@@H]13`, the Potency entry in assay [1], in [2], in assay [3], in assay [4], in assay [5] and in [6] was “inactive” in each case.
